Laboratory results as given in PubChem BioAssay (Tox21).
Records with an inconclusive call do not appear. Activity calls are given as the source filed them. Unless noted, calls come from the whole dose curve; as a rule, active = well fitted curve in the direction sought with a large enough effect in the repeat runs; inconclusive = weak or mixed curves; inactive = no such curve, though single readings can be large; an effect the other way counts as inactive or inconclusive.

Tests used:
[1] = target: Aryl hydrocarbon receptor (Homo sapiens) (UniProt P35869); test: qHTS assay to identify small molecule that activate the aryl hydrocarbon receptor (AhR) signaling pathway (AID 743085);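 note: HG2L7.5c1 human HepG2 liver cells with stably integrated DRE-driven firefly reporter; series mostly up to about 70 µM; nearly all actives have a fitted effect of over 15% in size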
How it was run: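 Compounds were tested in HepG2 hepatocellular carcinoma cells harbouring a stably integrated luciferase gene under control of 20 DREs. Increased reporter signal after 24 h treatment at 37C was taken as AhR activation.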

[2] = qHTS assay to identify small molecule that activate the aryl hydrocarbon receptor (AhR) signaling pathway - cell viability counter screen (AID 743086); note: nearly all actives have a fitted effect of over 45% in size; note: potency is the fitted concentration of half-maximal effect
How it was run: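 HepG2-AhR-luc (HG2L7.5c1) cells, 4000/well, treated 24 h at 37 C with compound; viability measured as CellTiter-Fluor fluorescence after 30 min in the same wells as the luciferase read.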

[3] = target: Peroxisome proliferator-activated receptor gamma (Homo sapiens) (UniProt P37231); test: qHTS assay to identify small molecule agonists of the peroxisome proliferator-activated receptor gamma (PPARg) signaling pathway (AID 743094; active = well fitted activation curve with a large enough effect in the signal ratio in the repeat runs, not every such curve was filed as active; the % refers to the signal ratio; note: potency is the fitted concentration of half-maximal effect)
How it was run: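 Fluorescence-based beta-lactamase readout in HEK293H PPARg UAS-bla cells after 17 h compound exposure (37C) and 1 h B/G FRET substrate incubation at room temperature.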

[4] = qHTS assay for small molecule agonists of the antioxidant response element (ARE) signaling pathway (AID 743202; active = well fitted activation curve with a large enough effect in the signal ratio in the repeat runs, not every such curve was filed as active; the % refers to the signal ratio)
How it was run: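 HepG2 ARE-bla cells; 16 h treatment at 37 C; FRET-based beta-lactamase fluorescence read after 2 h substrate incubation at room temperature.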

[5] = qHTS assay for small molecule agonists of the antioxidant response element (ARE) signaling pathway - cell viability counter screen (AID 743203; calls by dose curve; note: nearly all actives have a fitted effect of over 55% in size)
How it was run: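 Parallel cytotoxicity read-out for the ARE-bla screen: HepG2 reporter cells, 16 hrs with compounds, then CellTiter-Glo luminescence.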

[6] = qHTS assay for small molecule activators of the heat shock response signaling pathway - cell viability counter screen (AID 743209); note: nearly all actives have a fitted effect of over 50% in size
How it was run: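 To flag cytotoxic compounds, HSE-bla HeLa cells plated at 1500 cells/well were dosed for 5 h at 37 C, followed by the reporter FRET read and then CellTiter-Glo, with luminescence recorded 30 min after reagent addition.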

[7] = qHTS assay for small molecule activators of the heat shock response signaling pathway (AID 743210; active = well fitted activation curve with a large enough effect in the signal ratio in the repeat runs, with a control signal flat, not every such curve was filed as active; the % refers to the signal ratio;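 note: HeLa cells with beta-lactamase reporter driven by heat shock elements; series mostly up to about 63 µM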)
How it was run: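 Following overnight attachment, HSE-bla HeLa cells received test compounds for 5 h at 37 C; beta-lactamase activity was then detected via FRET substrate fluorescence.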

[8] = qHTS assay to identify small molecule agonists of the peroxisome proliferator-activated receptor delta (PPARd) signaling pathway - cell viability counter screen (AID 743211); note: nearly all actives have a fitted effect of over 55% in size; note: potency is the fitted concentration of half-maximal effect
How it was run: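 Counter screen for cytotoxicity run in parallel with the PPARd reporter screen. Beta-lactamase reporter HEK293H cells exposed to compounds 17 h; ATP-based CellTiter-Glo luminescence quantified viability.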

[9] = target: Peroxisome proliferator-activated receptor delta (Homo sapiens) (UniProt Q03181); test: qHTS assay to identify small molecule agonists of the peroxisome proliferator-activated receptor delta (PPARd) signaling pathway (AID 743212; calls by dose curve)
How it was run: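 Tox21 library screened in GeneBLAzer PPARd UAS-bla HEK293H cells. After compound treatment at 37 C, a FRET-based beta-lactamase substrate was applied for 2 h and fluorescence recorded.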

[10] = qHTS assay to identify small molecule antagonists of the peroxisome proliferator-activated receptor delta (PPARd) signaling pathway - cell viability counter screen (AID 743213); note: nearly all actives have a fitted effect of over 50% in size
How it was run: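 Same-well viability: cells pre-incubated 5 h, dosed with compound plus 300 nM L165041, kept 17 h at 37 C, FRET substrate 2 h RT, then CellTiter-Glo 30 min RT and luminescence.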

[11] = target: Peroxisome proliferator-activated receptor delta (Homo sapiens) (UniProt Q03181); test: qHTS assay to identify small molecule antagonists of the peroxisome proliferator-activated receptor delta (PPARd) signaling pathway (AID 743215; active = well fitted inhibition curve with a large enough effect in the signal ratio in the repeat runs, not every such curve was filed as active; the % refers to the signal ratio;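 note: cells stimulated with agonist L165041 at 300 nM final during compound exposure; series mostly up to about 62 µM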)
How it was run: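 Screen format: qHTS, antagonist mode. HEK293H PPARd-bla cells received compound and 300 nM L165041 (final), 17 h, 37 C. Beta-lactamase detected via FRET substrate fluorescence, 2 h, room temperature.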

[12] = target: Bile acid receptor (Homo sapiens) (UniProt Q96RI1); test: qHTS assay to identify small molecule antagonists of the farnesoid-X-receptor (FXR) signaling pathway (AID 743217; active = well fitted inhibition curve with a large enough effect in the signal ratio in the repeat runs, not every such curve was filed as active; the % refers to the signal ratio)
How it was run: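 Quantitative HTS, beta-lactamase reporter format: FXR-UAS-bla HEK 293T cells co-treated 16 h at 37 °C with compounds and 50 uM final chenodeoxycholic acid, then read by B/G FRET fluorescence.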

[13] = qHTS assay to identify small molecule agonists of the farnesoid-X-receptor (FXR) signaling pathway - cell viability counter screen (AID 743218); note: nearly all actives have a fitted effect of over 45% in size
How it was run: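 Same-well cytotoxicity check on FXR-UAS-bla HEK 293T cells: 5 h attachment, 16 h compound at 37 C, CellTiter-Glo luminescence read at room temperature after 30 min.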

[14] = qHTS assay to identify small molecule antagonists of the farnesoid-X-receptor (FXR) signaling pathway - cell viability counter screen (AID 743221; active = well fitted cell-killing curve with a large enough effect in the repeat runs, not every such curve was filed as active; note: nearly all actives have a fitted effect of over 50% in size)
How it was run: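 Multiplexed counter screen: viability of FXR-bla HEK 293T cells under agonist stimulation by chenodeoxycholic acid (50 uM, final) and test compound for 16 h at 37 C, measured by CellTiter-Glo luminescence in the reporter wells.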

[15] = qHTS assay to identify small molecule agonists of the vitamin D receptor (VDR) signaling pathway - cell viability counter screen (AID 743224); note: series mostly up to about 63 µM; nearly all actives have a fitted effect of over 50% in size
How it was run: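 Counter screen for cytotoxicity: VDR-bla cells at 2,000 cells/well, 16 h compound exposure, then CellTiter-Glo luminescence after the beta-lactamase measurement.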

[16] = target: Bile acid receptor (Homo sapiens) (UniProt Q96RI1); test: qHTS assay to identify small molecule agonists of the farnesoid-X-receptor (FXR) signaling pathway (AID 743220; active = well fitted activation curve with a large enough effect in the signal ratio in the repeat runs, not every such curve was filed as active; the % refers to the signal ratio)
How it was run: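 FXR-UAS-bla HEK 293T cells carrying a UAS-driven beta-lactamase reporter were plated for 5 h at 37C/5% CO2, then exposed to DMSO-dissolved Tox21 10K compounds for 16 h at 37C. A LiveBLAzer B/G FRET substrate was loaded for 2 h at room temperature before fluorescence reading.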

[17] = target: Vitamin D3 receptor (Homo sapiens) (UniProt P11473); test: qHTS assay to identify small molecule agonists of the vitamin D receptor (VDR) signaling pathway (AID 743222; calls by dose curve)
How it was run: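 Using LiveBLAzer B/G FRET detection, agonism was scored in VDR-bla cells exposed overnight (16 h, 37C) to DMSO-dissolved compounds; substrate incubation was 2 h at room temperature.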

[18] = target: Vitamin D3 receptor (Homo sapiens) (UniProt P11473); test: qHTS assay to identify small molecule antagonists of the vitamin D receptor (VDR) signaling pathway (AID 743223; active = well fitted inhibition curve with a large enough effect in the signal ratio in the repeat runs, not every such curve was filed as active; the % refers to the signal ratio)
How it was run: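 Cells carrying a VDR-driven beta-lactamase reporter (VDR-bla) were co-treated with compound and 3 nM final 1alpha,25-dihydroxyvitamin D3 for 16 h at 37C; reporter activity was measured as FRET substrate fluorescence after 2 h at room temperature.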

[19] = qHTS assay to identify small molecule antagonists of the peroxisome proliferator-activated receptor gamma (PPARg) signaling pathway - cell viability counter screen (AID 743194); note: nearly all actives have a fitted effect of over 55% in size
How it was run: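 Cytotoxicity counter screen in PPARg-bla HEK293H cells, same wells as reporter assay. Compounds plus 50 nM rosiglitazone (final) for 17 h at 37 C, then viability read by CellTiter-Glo luminescence.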

Measured: Potency

Sequence of Peroxisome proliferator-activated receptor delta (Homo sapiens) (Q03181 whole entry, looked up): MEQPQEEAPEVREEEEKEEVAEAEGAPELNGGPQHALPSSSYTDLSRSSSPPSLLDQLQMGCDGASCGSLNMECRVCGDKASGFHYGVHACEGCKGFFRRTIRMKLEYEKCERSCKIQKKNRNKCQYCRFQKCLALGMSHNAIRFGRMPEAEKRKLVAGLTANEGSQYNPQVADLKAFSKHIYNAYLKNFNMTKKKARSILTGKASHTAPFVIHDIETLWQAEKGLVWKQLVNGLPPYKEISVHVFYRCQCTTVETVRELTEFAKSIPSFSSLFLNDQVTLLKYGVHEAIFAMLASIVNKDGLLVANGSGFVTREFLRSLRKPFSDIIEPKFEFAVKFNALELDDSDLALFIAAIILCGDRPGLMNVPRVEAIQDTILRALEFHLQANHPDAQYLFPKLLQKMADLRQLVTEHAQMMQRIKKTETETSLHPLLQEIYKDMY
Sequence of Vitamin D3 receptor (Homo sapiens) (P11473 whole entry, looked up): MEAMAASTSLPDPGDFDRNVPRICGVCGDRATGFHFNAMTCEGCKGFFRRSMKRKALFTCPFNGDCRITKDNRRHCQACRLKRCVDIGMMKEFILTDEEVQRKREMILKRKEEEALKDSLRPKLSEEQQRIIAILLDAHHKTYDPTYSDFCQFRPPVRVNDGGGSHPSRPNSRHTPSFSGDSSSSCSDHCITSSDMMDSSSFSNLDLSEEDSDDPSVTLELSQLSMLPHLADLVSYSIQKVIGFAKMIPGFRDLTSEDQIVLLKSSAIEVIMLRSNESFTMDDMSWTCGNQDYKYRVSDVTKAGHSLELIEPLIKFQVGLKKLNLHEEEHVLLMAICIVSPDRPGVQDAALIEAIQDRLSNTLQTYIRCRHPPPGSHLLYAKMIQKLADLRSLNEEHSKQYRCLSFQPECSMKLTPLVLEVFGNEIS
Sequence of Aryl hydrocarbon receptor (Homo sapiens) (P35869 whole entry, looked up): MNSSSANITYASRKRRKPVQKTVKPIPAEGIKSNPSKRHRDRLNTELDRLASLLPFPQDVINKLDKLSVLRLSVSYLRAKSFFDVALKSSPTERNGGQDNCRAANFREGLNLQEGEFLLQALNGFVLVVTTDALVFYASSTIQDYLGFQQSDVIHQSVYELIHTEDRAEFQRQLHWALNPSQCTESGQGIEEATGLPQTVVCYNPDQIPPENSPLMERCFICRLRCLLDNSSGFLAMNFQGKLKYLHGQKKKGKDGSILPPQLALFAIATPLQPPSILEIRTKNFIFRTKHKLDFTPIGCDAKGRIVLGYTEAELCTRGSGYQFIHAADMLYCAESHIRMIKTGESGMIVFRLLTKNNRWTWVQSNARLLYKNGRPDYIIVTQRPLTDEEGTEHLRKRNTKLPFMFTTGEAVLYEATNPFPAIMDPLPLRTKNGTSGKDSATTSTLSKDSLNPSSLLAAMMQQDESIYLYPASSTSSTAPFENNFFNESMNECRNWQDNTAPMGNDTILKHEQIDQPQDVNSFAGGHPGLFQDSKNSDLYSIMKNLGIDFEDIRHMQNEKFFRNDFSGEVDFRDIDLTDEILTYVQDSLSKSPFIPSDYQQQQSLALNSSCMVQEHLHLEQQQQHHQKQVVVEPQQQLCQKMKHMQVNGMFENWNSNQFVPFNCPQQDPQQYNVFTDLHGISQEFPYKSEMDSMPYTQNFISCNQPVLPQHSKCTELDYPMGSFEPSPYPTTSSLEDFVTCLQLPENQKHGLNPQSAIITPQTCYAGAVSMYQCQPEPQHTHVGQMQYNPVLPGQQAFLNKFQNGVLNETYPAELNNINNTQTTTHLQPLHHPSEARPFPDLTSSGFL
Sequence of Bile acid receptor (Homo sapiens) (Q96RI1 whole entry, looked up): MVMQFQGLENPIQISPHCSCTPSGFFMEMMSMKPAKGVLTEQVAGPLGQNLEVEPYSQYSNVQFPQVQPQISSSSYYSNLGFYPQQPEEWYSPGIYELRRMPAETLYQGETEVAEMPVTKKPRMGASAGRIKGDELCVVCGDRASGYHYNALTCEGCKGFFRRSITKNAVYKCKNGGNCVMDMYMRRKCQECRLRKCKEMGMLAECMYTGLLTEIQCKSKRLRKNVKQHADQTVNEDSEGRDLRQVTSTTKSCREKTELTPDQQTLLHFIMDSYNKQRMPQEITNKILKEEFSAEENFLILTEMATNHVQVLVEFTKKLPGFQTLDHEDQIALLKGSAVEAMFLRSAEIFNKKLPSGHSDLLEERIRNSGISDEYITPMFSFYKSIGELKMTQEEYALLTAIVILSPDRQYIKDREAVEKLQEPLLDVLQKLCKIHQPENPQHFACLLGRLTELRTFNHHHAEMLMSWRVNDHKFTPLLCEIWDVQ
Sequence of Peroxisome proliferator-activated receptor gamma (Homo sapiens) (P37231 whole entry, looked up): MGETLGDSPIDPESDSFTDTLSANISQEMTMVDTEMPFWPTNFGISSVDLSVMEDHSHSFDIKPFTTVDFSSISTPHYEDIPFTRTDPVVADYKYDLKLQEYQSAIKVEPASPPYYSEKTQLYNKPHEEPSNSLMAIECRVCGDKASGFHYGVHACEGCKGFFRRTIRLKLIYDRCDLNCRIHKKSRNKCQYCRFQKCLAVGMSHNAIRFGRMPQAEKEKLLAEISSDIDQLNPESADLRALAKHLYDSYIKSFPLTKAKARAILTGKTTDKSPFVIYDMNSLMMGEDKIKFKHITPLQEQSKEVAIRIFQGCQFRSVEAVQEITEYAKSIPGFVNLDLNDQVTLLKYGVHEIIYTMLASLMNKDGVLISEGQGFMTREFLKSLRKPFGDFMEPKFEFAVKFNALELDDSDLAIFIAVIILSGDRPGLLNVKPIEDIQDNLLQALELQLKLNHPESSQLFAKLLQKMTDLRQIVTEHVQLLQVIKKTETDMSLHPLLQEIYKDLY

C[C@@H](c1ncncc1F)C(O)(Cn1cncn1)c1ccc(F)cc1F (stereo partly drawn)
not listed: [16] | [17] | [18] | [19]
inactive: all other assays above

CN(Cc1ccc(C(C)(C)C)cc1)Cc1cccc2ccccc12
active: [8] 29.8 µM
not listed: [9] | [10] | [12] | [13] | [14] | [15] | [19]
inactive: all other assays above

COS(=O)(=O)C(F)(F)F
not listed: [7] | [8] | [10] | [11] | [15] | [17] | [18]
inactive: all other assays above

Clc1ccc(Cn2c(CN3CCCC3)nc3ccccc32)cc1
active: [8] 29.8 µM
inactive: [1] | [2] | [3] | [5] | [6] | [15]

CC1=CC=C(C(C)C)CC1
not listed: [9] | [11] | [12] | [16] | [17] | [18] | [19]
inactive: all other assays above

O=S(=O)(Oc1ccc(Cl)cc1)c1ccccc1
not listed: [9] | [11] | [13] | [18]
inactive: all other assays above

COc1ccc(S(=O)(=O)N2C(=O)[C@@](c3ccccc3OC)(N3C[C@H](O)C[C@H]3C(=O)N(C)C)c3cc(Cl)ccc32)c(OC)c1
active: [2] 30.6 µM
inactive: [1] | [3] | [6] | [11] | [13] | [14] | [17]

CCCCc1nc2cccnc2n1Cc1ccc(-c2ccccc2-c2nnn[nH]2)cc1
active: [3] 5.49 µM
inactive: [1] | [2] | [5] | [6] | [8] | [10] | [13] | [14] | [17] | [15]

CCCCCCCCCCCCCCCCOS(=O)(=O)O
inactive: [1] | [2] | [3] | [6] | [13] | [16] | [14] | [17]

N=c1ccn2c(n1)O[C@H]1[C@H](O)[C@@H](CO)O[C@H]12
not listed: [4] | [9] | [11] | [12] | [16] | [17]
inactive: all other assays above
